Shown are actives, neighbours in structure and some others; about 4.7% of the full set was active somewhere.
HepG2 viability: HepG2 cytotoxicity, counter-screen for TGF-b inhibitors | HepG2 CAGA-GFP viability, ATP luminescence, 18 h | Potency, µM (top dose mostly 46.1 µM), without a hit: at the top dose activity change, negative = cytotoxicity, actives largely listed as cytotoxic | actives 0.76% (n = 410,000); note: potency is the fitted concentration of half-maximal effect
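HepG2 CAGA-GFP cells (1000/well, DMEM with 1% FBS) received compound, then TGF-beta at 500 pg/mL final, and were incubated 18 hours at 37 degrees C. Viability was read by CellTiter-Glo luminescence. Media-only wells were set as complete cell-killing and DMSO as no toxicity.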
S2 tox: reduces viability in counter-screen for ATXN expression inhibitors; Potency, µM (top dose mostly 56.7 µM), hits mostly cytotoxic; actives 0.49% (n = 400,000); S2 cells (HEK-293 line with an ATXN2-luciferase reporter) viability, CellTiter-Fluor protease fluorescence, 24 h; note: potency is the fitted concentration of half-maximal effect; nearly all actives have a fitted effect of over 40% in size
D3 antag: D3 dopamine receptor (human) antagonism. P35462. D3R cells, DiscoveRx beta-arrestin luminescence, antagonist mode; stronger effect = lower value. max response, negative = inhibition, %. actives 2.5% (n = 360,000); in the data active = max response below about -50%; inconclusive = no clear call, values can overlap the other calls; note: % is set by controls: 0 for no effect and ±100 for the full control effect
Target sequence (P35462 whole entry, looked up): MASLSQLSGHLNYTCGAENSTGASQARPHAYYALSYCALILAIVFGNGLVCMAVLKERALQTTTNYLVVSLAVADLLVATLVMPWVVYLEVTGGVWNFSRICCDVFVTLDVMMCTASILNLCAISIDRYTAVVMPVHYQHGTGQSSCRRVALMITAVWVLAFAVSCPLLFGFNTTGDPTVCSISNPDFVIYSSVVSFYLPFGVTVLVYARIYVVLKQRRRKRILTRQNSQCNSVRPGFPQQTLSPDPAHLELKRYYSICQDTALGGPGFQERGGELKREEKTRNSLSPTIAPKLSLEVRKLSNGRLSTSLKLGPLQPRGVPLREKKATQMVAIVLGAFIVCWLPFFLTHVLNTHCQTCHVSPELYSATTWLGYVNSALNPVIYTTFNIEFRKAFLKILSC
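Cells expressing the human receptor were seeded at 1500 cells/well, incubated overnight at 37 degrees C in 5% CO2, then exposed to library compounds with dopamine controls for 90 minutes at 37 degrees C before luminescent detection.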
D3 ag: agonists of human D3 dopamine receptor | actives 0.58% (n = 410,000) | AID 652048 | D3R DiscoveRx beta-arrestin cells, luminescence, 90 min | max activation, %; in the data active = max activation above about 30%; note: 0% is about no effect
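Cells at 1500/well, incubated overnight, then treated with pinned compounds (dopamine as control) for 90 min at 37 degrees C. DiscoveRx reagent added for 30 - 60 minutes at room temperature; luminescence read.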
ATXN2 expr inh: inhibitors of ATXN2 expression; HEK-293 ATXN2-luciferase reporter, luminescence, 24 h; Potency, µM (top dose mostly 57 µM), for inactives: at the top dose activity change, negative = inhibition, most hits filed as inhibitors; actives 0.72% (n = 360,000); note: potency is the fitted concentration of half-maximal effect; % is set by controls: 0 for no effect and ±100 for the full control effect; nearly all actives have a fitted effect of over 55% in size
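ATXN2-luciferase reporter cells (luciferase flanked by upstream and downstream ATXN2 gene portions) were treated 24 h at 37 °C with compounds at up to 57 uM. SteadyGlo luminescence gave expression; GF-AFC fluorescence gave viability.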
TGFb inhibitor: inhibitors of TGF-b signaling; HepG2 CAGA-GFP TGF-b/SMAD3 reporter, GFP fluorescence, 18 h; TGF-beta stimulated, 500 pg/mL final; Potency, µM (doses to about 46.1 µM), inactives show at the top dose activity, negative = inhibition, hits mostly inhibitors; actives 1.2% (n = 410,000); AID 588855; note: potency is the fitted concentration of half-maximal effect; % is set by controls: 0 for no effect and ±100 for the full control effect; nearly all actives have a fitted effect of over 65% in size
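HEPG2 CAGA-GFP cells (1000/well, DMEM with 1% FBS) were pre-incubated 2 h at 37 degrees C, given compound by pin tool, then stimulated with TGF-beta at 500 pg/mL final for 18 h before per-cell GFP fluorescence imaging.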
Active calls of the source: *; i = inactive; ? = inconclusive; . = no result shown. Unless noted, calls come from the whole dose curve; as a rule, active = well fitted curve in the direction sought with a large enough effect; inconclusive = small, poorly fitted or top-dose-only effect, or another doubt; inactive = no such curve, though single readings can be large; an effect the other way counts as inactive or inconclusive.

SMILES	HepG2 viability	S2 tox	D3 antag	D3 ag	ATXN2 expr inh	TGFb inhibitor
CN(C)CCCN(C(=O)c1ccc(C(=O)c2ccccc2)cc1)c1nc2cc3c(cc2s1)OCO3	11µM*	?	-55*	-12	?	?
Cc1ccc2c(c1)N(CCC(=O)NCc1cccnc1)C(=O)CO2	5%	i	8	-5	-7%	0%
CC(C)c1ccccc1OCC(=O)N(C)CC(=O)Nc1ccc(F)cc1	-25%	i	-58*	-36	-5%	?
CN(C(=O)c1cc2c(Cl)nc3ccccc3c2s1)c1cccc(C(F)(F)F)c1	2%	i	.	5	6%	-1%
COC(=O)[C@@H]1C[C@@H](NC(=O)c2cccc3c(C)c(C)[nH]c23)CN1Cc1cccc2ccccc12	.	i	.	.	.	.
O=C(Cn1c(=O)n(Cc2ccco2)c(=O)c2ccccc21)Nc1cccc(Cl)c1	-84%	?	17	0	?	10µM*
O=S(=O)(Nc1ccc(O)c2ccccc12)c1ccc(F)cc1	5µM*	?	?	-10	32µM*	?
CC(C)N1CCc2c(sc(NC(=O)c3cc(-c4cccs4)nc4ccccc34)c2C(N)=O)C1	18µM*	.	23	2	?	-23%
COc1ccc(F)cc1C(=O)C1CCCN(Cc2c[nH]c3ccccc23)C1 (stereo unspecified)	-29%	i	-107*	-12	-32%	-21%
COc1ccc(CN2C(=O)C(C)Nc3ncnc(N4CCc5ccccc5C4)c32)cc1 (stereo unspecified)	2%	?	4	-1	-19%	?
CN1CCN(Cc2c(O)ccc3occ(C(=O)c4ccccc4)c23)CC1	-29%	?	0	1	-9%	-1%
Nc1cc(C(F)(F)F)ccc1S(=O)(=O)Nc1cccc2c1NCCC2	-27%	.	.	.	.	?
OC(COCc1cccs1)CN1CCN(c2ccccc2Cl)CC1 (stereo unspecified)	-26%	i	-69*	-18	2%	-9%
C[C@H](O)[C@@]1(O)CC[C@H]2[C@@H]3CC[C@@H]4C[C@H](O)CC[C@]4(C)[C@H]3CC[C@@]21C	1%	i	3	-3	-3%	7%
COc1cc(C2C(C(=O)Nc3ccccc3)=C(C)Nc3nnnn32)cc(OC)c1OC (stereo unspecified)	0%	i	.	-11	?	9%
COC(=O)[C@H](CCSC)NC(=O)Cn1ccc(N)nc1=O	20%	i	-51*	-3	-5%	40%
c1coc(CNc2ncnc3c2nc2n3CCCC2)c1	-9%	.	.	.	.	-28%
COc1ccccc1-c1c(C)nn2c(N3CCCCCC3)cc(C)nc12	-41%	?	11	6	?	11µM*
CC(Nc1nc(N2CCCCC2)nc2ccccc12)c1ccccc1 (stereo unspecified)	13µM*	.	-24	-6	.	?
CC(C)(C)c1ccc(S(=O)(=O)N[C@H]2CC[C@@H](n3cc(C(=O)N4CCCC4)nn3)CC2)cc1	.	i	.	.	.	.
Cc1cc(C)n(C(CC(=O)O)C(=O)O)n1 (stereo unspecified)	3%	i	18	-2	-1%	-1%
O=C(Nc1ccccc1N1CCOCC1)c1ccc([N+](=O)[O-])s1	-90%	?	?	-19	?	11µM*
Cc1cccc2sc(NS(=O)(=O)c3ccccc3)nc12	0%	i	-64*	-2	16%	-13%
CC(C)c1ccc(/C=C/c2[nH]c(=O)[nH]c(=O)c2[N+](=O)[O-])cc1	16µM*	i	18	4	.	?
CN(C)C(=O)c1ccc2c(c1[N+](=O)[O-])C(=O)c1ccccc1C2=O	-46%	i	?	-9	29%	10µM*
SMILES	HepG2 viability	S2 tox	D3 antag	D3 ag	ATXN2 expr inh	TGFb inhibitor
O=C(COc1ccc2ccccc2c1)NC1CC(=O)N(c2cccc(F)c2)C1 (stereo unspecified)	-9%	.	.	-2	.	?
Cc1cc(C)nc(SCc2csc(N)n2)n1	3%	i	-51*	4	-9%	9%
CCCOc1ccc2c(c1)CC[C@@H]1[C@@H]2CC[C@]2(C)C(OC)CC[C@@H]12 (stereo partly specified)	.	i	.	.	1%	.
COc1ccc(C2C(O)C(c3c[nH]c4ccccc34)=NN2C(=O)CCl)cc1 (stereo unspecified)	4µM*	7.9µM*	-4	11	6.3µM*	2.2µM*
CCN1CCC[C@H]1CNC(=O)c1cc(S(N)(=O)=O)ccc1OC	.	i	.	.	14%	.
CCCCOc1ccccc1C(=O)Nc1nonc1-c1ccccc1	-25%	.	.	35*	.	?
S=C1SCN(Cc2cccs2)CN1Cc1cccs1	-85%	?	-16	-5	.	13µM*
CCCCCCCCCCOC(=O)Cn1c(COc2ccccc2C)[n+](C)c2ccccc21	-98%	?	?	-15	22µM*	?
CN(C)c1ccc(C(=O)Oc2cc(O/N=[N+](\[O-])N(C)C)c([N+](=O)[O-])cc2[N+](=O)[O-])cc1	3%	.	.	.	.	?
CC1(C)S[C@@H]2[C@H](NC(=O)C(C(=O)Oc3ccc4c(c3)CCC4)c3ccccc3)C(=O)N2[C@H]1C(=O)O (stereo partly specified)	.	i	.	-11	.	.
CC1COCC(C)N1C1=C(Cl)C(=O)c2ccccc2C1=O (stereo unspecified)	-7%	?	-58*	-9	?	?
CC(C)c1ccc(NC(=S)NC2CCN(Cc3ccccc3)CC2)cc1	-120%	i	?	-21	0%	?
